Most compounds without a hit are left out; they make up all but 3.9% or so of the library.
CCHFV vOTU inh – blocks the CCHF virus ovarian tumor domain protease. inhibition, % at 11.5 µM. CCHFV vOTU protease, Pep-AMC fluorescence. hit rate 0.55% among 370,000; in the data active means inhibition above about 30%
Autofluor counter – counter-screen for toxin protease inhibitors: compound fluorescence | compound autofluorescence counterscreen, microsphere flow cytometry; stronger effect = higher value | hit rate 3.1% among 360,000 | fluorescence intensity (no concentration beside the values); in the data active means fluorescence intensity above about 16000; inconclusive means no clear call, values can overlap the other calls
BoNT-F LC inh – inhibitors of Botulinum neurotoxin F light chain protease; Multiplex microsphere protease cleavage assay, flow cytometry; inhibition, % at 10 µM; hit rate 0.22% among 360,000; AID 588497; in the data active means inhibition above about 35%, passing the limit was not always enough; inconclusive means no clear call, values can overlap the other calls
SARS 3CLpro inh – SARS-CoV 3CLpro protease inhibition. recombinant SARS-CoV 3CLpro, quenched FRET peptide cleavage. AID 1706. P0C6X7. inhibition, % at 6 µM. hit rate 0.14% among 290,000; in the data active means inhibition above about 12%
Anthrax LF prot – inhibitors of Bacillus anthracis lethal factor protease | P15917 | multiplex microsphere protease cleavage assay, LF | inhibition, % at 10 µM | hit rate 0.12% among 360,000 | AID 588501
BoNT-A LC inh2 – inhibitors of Botulinum neurotoxin A light chain protease | multiplex microsphere protease substrate cleavage, flow cytometry | inhibition, % at 10 µM | hit rate 0.17% among 360,000 | AID 588499
Of the large screens only hits and unclear results are named; the others gave an inactive call. Unless noted, no stated cut-off is given here; in the data, active means inhibition above about 30%; inconclusive means no clear call, values can overlap the other calls; inactive means below that.

Cc1onc(-c2c(F)cccc2Cl)c1C(=O)Nc1sc2c(c1C(N)=O)CCC2	Autofluor counter 16903
N#CC1=C(N)Oc2n[nH]c(-c3ccc(F)cc3)c2C1c1cccc(OC(=O)N2CCOCC2)c1 (centres undefined)	none (no result: Autofluor counter, BoNT-F LC inh, Anthrax LF prot, BoNT-A LC inh2)
O=C(O)c1ccccc1C(=O)Nc1cccc([N+](=O)[O-])c1	BoNT-F LC inh inconclusive
COC(=O)C1CN(Cc2ccc(Cl)cc2)CCS(=O)(=O)N1Cc1cn(Cc2ccc(C)cc2)nn1 (centres undefined)	none (no result: Autofluor counter, BoNT-F LC inh, SARS 3CLpro inh, Anthrax LF prot, BoNT-A LC inh2)
CC1Cc2ccccc2N1C(=O)CCS(=O)(=O)c1cccs1 (centres undefined)	none
Cn1ccnc1SCc1cccc([N+](=O)[O-])c1	none
CCc1nc(Nc2ccncc2)c2oc3ccccc3c2n1	Autofluor counter 20587
COC(=O)/C=C(\C)NC(=O)c1cccs1	Autofluor counter 18031
COc1ccc(C(CNC(=O)c2ccc(S(=O)(=O)Nc3ccccc3OC)cc2)N2CCCC2)cc1 (centres undefined)	Autofluor counter 19637 (no result: SARS 3CLpro inh)
O=C(CSc1nc2ccccc2c(=O)n1Cc1ccc(C(=O)NC2CC2)cc1)NCc1ccco1	Autofluor counter 19257
O=C1Nc2ccccc2/C1=C\c1cccn1-c1ccc(OC(F)(F)F)cc1	Autofluor counter 24253
Clc1ccc(C[n+]2csc3ccccc32)cc1	none
CN(c1ccccc1)c1nc2ccsc2c(=O)s1	Autofluor counter 21828
Clc1ccc(CNCCC2=CCCCC2)cc1	Autofluor counter 17461, BoNT-A LC inh2 inconclusive
O=C1CSc2ccc(C(=O)N3CCCC(C(=O)N4CCCN(Cc5ccccc5)CC4)C3)cc2N1 (centres undefined)	none (no result: Autofluor counter, BoNT-F LC inh, SARS 3CLpro inh, Anthrax LF prot, BoNT-A LC inh2)
CCOC(=O)c1c(-c2ccc(C)o2)csc1NC(=S)NC(=O)N(C)C	Autofluor counter 18614
CC(C)CN1C(=O)C[C@@]2(C(=O)N(C)c3ccc(NC(=O)C(C)(C)C)cc32)C1c1ccccc1 (some centres undefined)	none (no result: Autofluor counter, BoNT-F LC inh, SARS 3CLpro inh, Anthrax LF prot, BoNT-A LC inh2)
Cc1ccc(Cl)cc1N(Cc1ccc(C(=O)NCc2cccnc2)cc1)S(=O)(=O)c1ccccc1	Autofluor counter 22366, BoNT-A LC inh2 inconclusive
CC(C)C[C@H]1COc2cc(Br)ccc2S(=O)(=O)N1Cc1cccc(Cl)c1	none (no result: Autofluor counter, BoNT-F LC inh, SARS 3CLpro inh, Anthrax LF prot, BoNT-A LC inh2)
CCCCCCCCNS(=O)(=O)CC1NCc2ccc(C)cc21 (centres undefined)	none (no result: Autofluor counter, BoNT-F LC inh, SARS 3CLpro inh, Anthrax LF prot, BoNT-A LC inh2)
Nc1nnc(SCC(=O)N2CCN(Cc3ccccc3)CC2)s1	Autofluor counter 16406, BoNT-A LC inh2 inconclusive
COC(=O)[C@]12C[C@H](CC(=O)N3CCCC3)C(=O)N(Cc3ccc(Cl)cc3Cl)C1=C[C@H](C(C)C)O[C@@H]2C1CC1	none (no result: Autofluor counter, BoNT-F LC inh, SARS 3CLpro inh, Anthrax LF prot, BoNT-A LC inh2)
C=CCn1c(SCC(=O)Nc2cc(C)nn2-c2ccccc2)nnc1C1CCCCC1	Autofluor counter 23513, BoNT-A LC inh2 inconclusive
Cc1cccc(C)c1NC(=O)C1CCN(c2ncccn2)CC1	none (no result: Autofluor counter, BoNT-F LC inh, SARS 3CLpro inh, Anthrax LF prot, BoNT-A LC inh2)
CCc1ccc(OCCNC(=O)c2ccc(S(=O)(=O)N(C)C)cc2)cc1	Autofluor counter 22522
COc1ccc(/C=C2/CN(Cc3ccc(OC)cc3OC)C3=N[C@H](c4ccccc4)CC(=O)N32)cc1	none (no result: Autofluor counter, BoNT-F LC inh, SARS 3CLpro inh, Anthrax LF prot, BoNT-A LC inh2)
CCOC(=O)C1=C(c2ccccc2)Nc2ncnn2C1c1cc(OC)ccc1OC (centres undefined)	Autofluor counter 21867
Cc1cc(C(=O)CCl)c(C)n1Cc1ccco1	SARS 3CLpro inh 25.1
O=C(NCCc1ccccn1)C1CC(=O)N(Cc2ccccc2Cl)C1 (centres undefined)	Autofluor counter 19830, BoNT-A LC inh2 inconclusive
CCCCN(C)CCNC(=O)c1c[nH]c2ccc(S(=O)(=O)N(CC)CC)cc2c1=O	Autofluor counter 20963
CCN(CC)CCOC(c1ccccc1)c1ccc(C)cc1 (centres undefined)	none
Cc1cc(C)c(C)c(S(=O)(=O)N2CCN(Cc3nc4ccccc4[nH]3)CC2)c1C	Autofluor counter 22533, BoNT-A LC inh2 inconclusive
CCOC(=O)N1C(=O)C[C@](Sc2ccc(OC)cc2)(C(=O)N(C)C)[C@H]1c1ccc(OC)cc1	none (no result: Autofluor counter, BoNT-F LC inh, SARS 3CLpro inh, Anthrax LF prot, BoNT-A LC inh2)
CCN(CC)CCNC(=O)c1c(C)oc2cc(Br)c(OC)cc12	Autofluor counter 21610
Cc1nnc(SCc2cc([N+](=O)[O-])cc3c2OCOC3)[nH]c1=O	none
CN1CCC(OC(=O)COc2ccc(Br)cc2)CC1	none
CCNC(=S)NNC(=O)Nc1ccccc1	Autofluor counter 23334 (no result: CCHFV vOTU inh)
Clc1ccc(/C=N/Nc2nnc(Cl)c3ccccc23)cc1	none
Cc1cccc(-n2c(-c3csc(C(C)C)c3)n[nH]c2=S)c1	Autofluor counter 20031
c1ccc(OCCCCN2CCOCC2)cc1	Autofluor counter 16576
CCC(C)c1ccc2oc(-c3ccc(NC(=O)c4ncn[nH]4)cc3)nc2c1 (centres undefined)	Autofluor counter 20099
CCNc1nc(NCC)nc(OCCNS(=O)(=O)c2cc(C)ccc2C)n1	Autofluor counter 21064, BoNT-A LC inh2 inconclusive
O=C(c1ccc(Br)s1)N1CCN(c2ncccn2)CC1	Autofluor counter 23389
O=S(=O)(CC1NCCc2ccccc21)NCc1ccc(F)cc1 (centres undefined)	none (no result: Autofluor counter, BoNT-F LC inh, SARS 3CLpro inh, Anthrax LF prot, BoNT-A LC inh2)
COc1ccc(C2C3=C(CC(C)(C)CC3=O)Oc3ncn(CC(C)C)c(=N)c32)cc1 (centres undefined)	none
CCOC(=O)CC[C@@]1(C(=O)OCC)C[C@@H](CC(=O)NCc2cccs2)C(=O)N2CCCC=C21	none (no result: Autofluor counter, BoNT-F LC inh, SARS 3CLpro inh, Anthrax LF prot, BoNT-A LC inh2)
CCc1c(C)sc(NC(=S)N2CCN(C(=O)C3CCCO3)CC2)c1C(=O)OC (centres undefined)	Autofluor counter 51235
Cc1cc(S(=O)(=O)NCC(C)C)ccc1OCC(=O)NCc1ccccn1	Autofluor counter 21787
COc1cccc(C(=O)N2CCN(Cc3cccc(F)c3)CC2)c1	Autofluor counter 23288
Cc1ccccc1C1=NCC(=O)N(CC(=O)N2CCCCC2)c2sc(C)c(C)c21	Autofluor counter 22255, BoNT-A LC inh2 inconclusive
CN1C=CC=C/C1=C1/SC(=S)N(Cc2ccccc2)C1=O	none
Cc1onc(-c2ccccc2Cl)c1C(=O)Nc1ccc2c(c1)OCO2	Autofluor counter inconclusive
O=S1(=O)c2ccc(Br)cc2OC[C@@H](Cc2ccccc2)N1Cc1cn(CC2CCCCC2)nn1	none (no result: Autofluor counter, BoNT-F LC inh, SARS 3CLpro inh, Anthrax LF prot, BoNT-A LC inh2)
CCOC(=O)[C@@]12CCCC3=C1N(CCC3)C(=O)[C@H]2CC(=O)NCc1ccc(OC)c(OC)c1	none (no result: Autofluor counter, BoNT-F LC inh, SARS 3CLpro inh, Anthrax LF prot, BoNT-A LC inh2)
COc1ccc(C(=O)Nc2nc3ccccc3[nH]2)cc1OC	Autofluor counter 21383
CCOc1ccc(-n2c(SCC(=O)Nc3ccccc3-c3ccccc3)nnc2-c2ccncc2)cc1	none (no result: Autofluor counter, BoNT-F LC inh, SARS 3CLpro inh, Anthrax LF prot, BoNT-A LC inh2)
COC(=O)[C@@]12CCCCC=C1N(CCc1ccc(Cl)cc1)C(=O)[C@H]2CC(=O)NCC1CCCCC1	none (no result: Autofluor counter, BoNT-F LC inh, SARS 3CLpro inh, Anthrax LF prot, BoNT-A LC inh2)
CN(CC(=O)O)S(=O)(=O)c1ccc(F)cc1	none
CCc1c(C(=O)NCc2ccc3c(c2)OCO3)[nH]c(C)c1C(C)=O	Autofluor counter 17026
CCOC(=O)c1nn(-c2ccccc2C)c(=O)c2c(N)scc12	none
NS(=O)(=O)c1ccc(CCNC(=O)c2ccccc2F)cc1	Autofluor counter 16685
CN1CCC(OC(=O)c2ccc(Br)cc2)CC1	Autofluor counter 21548

Bioassay records: PubChem, several laboratories
